Compounds with a hit are over-represented: about 3% of the library has one in this group of screens.
TSHR ag: qHTS Assay for Agonists of the Thyroid Stimulating Hormone Receptor; Thyrotropin receptor (Homo sapiens), P16473; HEK293-CNG-TSHR cells (CNG channel as cAMP sensor), membrane potential dye, cAMP; Potency, µM (series often up to 57.1 µM), without a hit: top-dose activation, most hits filed as activators; 0.48% of 73,000 active; active = well fitted activation curve with a large enough effect in the main read-out, with a control signal flat, not every such curve was filed as active; inconclusive = small, poorly fitted or top-dose-only effect, or a change in a side signal; inactive = no such curve, though single readings can be large or run the other way; % of control where 0% means no effect;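 also: the control signal comes from parental cells without the receptor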
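HEK 293 cells stably expressing TSHR and a cAMP-gated CNG channel; parental CNG-only cells as counterscreen. Cells preloaded 60 min with membrane potential dye plus 100 uM RO 20-1724, then compound 30 min; fluorescence read at 590 nm.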
HEK293 cAMP cs: qHTS Assay for Agonists of the Thyroid Stimulating Hormone Receptor: Activators of Intracellular cAMP Concentrations in Parental HEK 293 | parental HEK293 CNG cAMP sensor, membrane potential fluorescence | 2.5% of 73,000 active | Potency, µM (doses to about 57.1 µM), without a hit: at the highest dose activation, hits mostly activators | AID 938, 2007; also: % of control where 0% means no effect; nearly all actives have a fitted effect of over 55% in size
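Counterscreen for endogenous-receptor signalling: CNG-channel HEK 293 cells report cAMP rise by membrane depolarization. After 60 min dye equilibration with 100 uM RO 20-1724, compounds incubated 30 min before bottom-read fluorescence at 590 nm.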
15-hLO inh: qHTS Assay for Inhibitors of 15-hLO (15-human lipoxygenase); purified 15hLO-1, xylenol orange hydroperoxide absorbance; Potency, µM (highest dose often 57.1 µM), for inactives: top-dose activity change, negative = inhibition, usual class: inhibitors; Polyunsaturated fatty acid lipoxygenase ALOX15 (Homo sapiens), P16050; 1.4% of 74,000 active; also: % is scaled to controls: 0 for no effect and ±100 for the full control effect; nearly all actives have a fitted effect of over 55% in size
Target sequence (P16050 whole entry, looked up): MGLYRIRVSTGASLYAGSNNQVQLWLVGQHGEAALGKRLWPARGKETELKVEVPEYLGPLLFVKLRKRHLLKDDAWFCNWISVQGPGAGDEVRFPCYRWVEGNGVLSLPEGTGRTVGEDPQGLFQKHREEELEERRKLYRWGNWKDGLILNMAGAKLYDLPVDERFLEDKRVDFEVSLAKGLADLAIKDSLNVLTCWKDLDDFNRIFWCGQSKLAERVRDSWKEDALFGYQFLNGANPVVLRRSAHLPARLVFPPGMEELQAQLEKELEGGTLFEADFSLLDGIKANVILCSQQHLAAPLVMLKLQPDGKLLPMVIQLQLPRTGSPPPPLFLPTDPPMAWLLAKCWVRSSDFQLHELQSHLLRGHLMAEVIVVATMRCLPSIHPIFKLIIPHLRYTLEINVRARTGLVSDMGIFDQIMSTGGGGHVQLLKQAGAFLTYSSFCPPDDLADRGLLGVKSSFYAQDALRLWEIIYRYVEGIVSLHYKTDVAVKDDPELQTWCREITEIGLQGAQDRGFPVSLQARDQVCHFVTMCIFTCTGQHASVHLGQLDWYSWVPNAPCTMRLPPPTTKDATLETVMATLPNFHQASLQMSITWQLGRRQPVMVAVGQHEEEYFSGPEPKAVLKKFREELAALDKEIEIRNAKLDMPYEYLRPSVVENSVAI
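Inhibition is scored from a chromogenic endpoint. After 15 min enzyme-compound contact, arachidonic acid (50 uM final) reacts 6 min with 40 nM 15hLO-1 at room temperature, then Fe-XO reagent is added for 30 min and absorbance ratio recorded.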
15-hLO-2 inh: qHTS Assay for Inhibitors of 15-hLO-2 (15-human lipoxygenase 2); Polyunsaturated fatty acid lipoxygenase ALOX15B (Homo sapiens), O15296; purified 15hLO-2, xylenol orange hydroperoxide absorbance; Potency, µM (series often up to 57.1 µM), for inactives: top-dose activity change, negative = inhibition, actives largely listed as inhibitors; 0.56% of 110,000 active; also: % is scaled to controls: 0 for no effect and ±100 for the full control effect; nearly all actives have a fitted effect of over 60% in size
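Purified human 15hLO-2 (50 nM final) preincubated with compounds 15 min at room temperature in 25 mM Hepes pH 7.5, 0.01% Triton X-100, then 45 uM arachidonic acid added for 90 min; hydroperoxide detected via ferrous/xylenol orange, 573/405 nm absorbance ratio.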
Casp7 inh: qHTS Assay for Allosteric/Competitive Inhibitors of Caspase-7. AID 889, 2007. P55210. 0.02% of 75,000 active. Potency, µM (titrated, usually from 57.5 µM), without a hit: at the top dose activity change, negative = inhibition, most hits filed as inhibitors. recombinant caspase-7, Ac-DEVD-AFC fluorescence rate; active = well fitted inhibition curve with a large enough effect in the main read-out, with a control signal flat, not every such curve was filed as active; inconclusive = small, poorly fitted or top-dose-only effect, or a change in a side signal; also: % of control where 0% means no effect
Caspase-1 inhib: qHTS Assay for Allosteric/Competitive Inhibitors of Caspase-1; Potency, µM (series often up to 57.5 µM), for the others: top-dose activity change, negative = inhibition, usual class: inhibitors; P29466; 0.03% of 75,000 active; Caspase-1 enzyme, Ac-WEHD-AFC fluorogenic rate; AID 900, 2007;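 also: plate controls were vehicle for no effect and no substrate for full effect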
Starred values were filed as active, the others as inactive; u = inconclusive; x = no result shown; [ ] = remark or other dose. Unless noted, calls follow the shape of the dose curve; as a rule, active = well fitted curve in the direction sought with a large enough effect; inconclusive = small, poorly fitted or top-dose-only effect, or another doubt; inactive = no such curve, though single readings can be large; an effect the other way counts as inactive or inconclusive. Potency is read from the fitted curve at half-maximal effect.

SMILES	TSHR ag	HEK293 cAMP cs	15-hLO inh	15-hLO-2 inh	Casp7 inh	Caspase-1 inhib
Nc1ncnc2c1ncn2[C@@H]1O[C@@H](CO)[C@H](O)[C@@H]1O	u	25µM*	-4%	-6%	1%	5%
CCOC(=O)c1c(C)[nH]c(N=Nc2ccc(C)cc2C)c1C	x	x	x	-17%	x	x
Cc1ccc(C(c2nnnn2CCc2ccccc2)N2CCSCC2)cc1 (stereo not drawn)	u	20µM*	-24%	-2%	-3%	-2%
CCOc1ccc(-c2nc(=S)[nH][nH]2)cc1	-5%	-8%	25µM*	u	1%	0%
COc1ccc(CCn2nnnc2C(c2ccc(C)cc2)N2CCN(C)CC2)cc1OC (stereo not drawn)	5%	12%	2%	8%	-8%	u
CCCn1c(SCC(=O)N2CCN(c3ccccc3)CC2)nc2ccccc2c1=O	5µM*	27%	-5%	2%	-6%	-3%
O=C(Nc1ccc2c(c1)OCO2)[C@@H]1[C@@H]2C(=O)N(C3CCCCC3)C(=O)[C@@H]2C2c3ccccc3C=CN21 (stereo partly drawn)	-12%	-6%	u	4%[11.4 µM]	u	u
C[C@@H](C(=O)N[C@@H](CO)Cc1ccccc1)[C@@H]1C[C@@]1(C)[C@@H](NC(=O)OCc1ccccc1)c1ccccc1	18%	-2%	x	3%	1%	1%
O=C(NC1CCCCC1)C(c1ccco1)N(Cc1cccs1)C(=O)Cn1nnc2ccccc21 (stereo not drawn)	u	16µM*	2%	-7%	1%	-1%
COc1cc(C(=O)Oc2cccc(C=O)c2)cc(OC)c1OC	x	x	x	2%	x	x
CC(=O)c1cccc(NC(=O)c2cc(-n3cnnc3)ccc2Cl)c1	2%	2%	6%	-7%	1%	0%
CCc1ccc(C2C(C#N)=C(N)SC(N)=C2C#N)cc1	3%[11.4 µM]	17%[11.4 µM]	0.63µM*	u	-3%	-5%
Cc1ccc2cc(C#N)c(NCCNC(=O)C3CC3)nc2c1C	u	25µM*	-4%	-2%	u	x
CC(=O)N1CCN(c2ccc(NCc3ccccc3)cc2)CC1	-3%	-10%	7.9µM*	u	0%	-3%
COc1ccc(Oc2ncc3nc(CCc4ccccc4)c(=O)n(C[C@H]4CCCO4)c3n2)cc1	u	10µM*	20%	-10%	-15%	-12%
COCC(=O)N1CCC[C@@]2(CCN(c3ccccc3)C2)C1	4%	2%	-8%	-15%	-6%	-7%
CCOc1ccccc1C(=O)Nc1nccs1	-1%	8%	7.9µM*	2%	4%	1%
Cc1ccc(N=Cc2cccc(O)c2O)c(C)c1	-39%	-25%	6.3µM*	u	-12%	-6%
COCCn1c(=O)c(-c2cc(F)cc(F)c2)nc2cnc(N3CCN(C)CC3)nc21	-7%	-11%	-10%	1%	u	x
CCCC/C=C/C(NC(=O)c1ccc(C(F)(F)F)cc1)c1ccccc1 (stereo not drawn)	u	u	x	-1%	-2%	3%
Cc1nc2cnc(N(C)C)nc2n(CCc2ccccc2)c1=O	u	16µM*	-7%	22%	u	u
Cc1noc(C)c1-c1nc(NCc2cccnc2)c2ccccc2n1	x	3%	-23%	-13%	0%	1%
CN1/C(=C\C=Nc2ccccc2)C(C)(C)c2ccccc21	x	x	x	-18%	x	x
CCCCOC(OCCCC)[C@H](O)CSc1ccc2ccccc2c1	-3%[11.4 µM]	9%[11.4 µM]	10%[11.4 µM]	x	-2%[11.5 µM]	-3%[11.5 µM]
